Structures are written as SMILES. Results filed as inconclusive are left out. A number with no mark means an inactive call. Calls come from the whole dose curve; as a rule, active = well fitted cell-killing curve with a large enough effect; inconclusive = small, poorly fitted or top-dose-only effect, or effect the other way; inactive = flat fitted curve, though single readings scatter. Where a SMILES comes first, the peptide text is derived from it. [ ]: non-standard residue; d: D form. 2Abz = Nc1ccccc1C(=O)O
% is set by controls: 0 for no effect and ±100 for the full control effect.

The test system of one experiment is JEG-3. Put plainly: Primary qHTS to identify gynecologic anti-cancer compounds using libraries of approved drugs and bioactive compounds (AID 1345084). Note: nearly all actives have a fitted effect of over 55% in size. The settings on record: Gynecologic cancer cell panel viability, ATPlite luminescence, 48 h; series mostly up to 57.5 µM; activity change, negative = cytotoxicity: at the top concentration. An outline of the steps:
(§1)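 Five-concentration response, 48 h; readout is ATP-driven luciferase luminescence.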
A general note: qHTS replaces the single test concentration by a dilution series.
Take `CC(=O)O[C@H]1[C@H](C)[C@@H](O)[C@H]2[C@@H]1C=C(C(=O)O)[C@H]1C[C@@H]3[C@H]([C@H]21)[C@H]1C(=O)O[C@@H]2CC[C@@]3(C)O[C@]1(O)[C@@H]2C`: the “activity change, negative = cytotoxicity” value is 3.88% [at 25.3 µM]. On to `CC(=O)OC(CSC1CCC(=O)OC(C)CCC(=O)C1)C(=O)O` (stereo not drawn), for which the “activity change, negative = cytotoxicity” value was 4.56% [at 38.5 µM]. Same read-out and setting: for `CC(/C=C/C1(O)C(C)CC(O)CC1(C)C)OC1OC(CO)C(O)C(O)C1O` (stereo not drawn) the value was 4.2% [at 38.5 µM].

For `CC(=O)N[C@H]1CCN(c2ccc(C3=NOC(CN[S+](=O)([O-])C(C)C)C3)cc2F)C1` (stereo partly drawn), the “activity change, negative = cytotoxicity” value was 3.42%. Turning to `CC1CCC2C(C)(C)C(O)CCC2(C)C12Cc1c(O)cc3c(c1O2)C(N)=NC3` (stereo not drawn), the “activity change, negative = cytotoxicity” value was -5.81% [at 38.5 µM]. The same measure, in the same setting: for `CNC(=O)Nc1ccc(OC)c(NC(=O)NC(=O)c2cc(F)c(F)cc2Cl)c1` the value was 9.61%; for `CCCC(N[C@@H](C)C(=O)N1[C@H](C(=O)O)C[C@@H]2CCCC[C@@H]21)C(=O)OCC` (stereo partly drawn), -3.89%; for `C/C=C(\C)C(=O)O[C@@H](C)[C@H]1CC[C@]2(O)C3CCC4C[C@@H](OC5CC(OC)C(OC6CC(OC)C(OC7CC(OC)C(OC8OC(C)C(OC9OC(CO)C(O)C(O)C9O)C(OC)C8O)C(C)O7)C(C)O6)C(C)O5)CC[C@]4(C)C3[C@H](O)[C@@H](O)[C@]12C` (stereo partly drawn), -1.08% [at 6.55 µM]. As for `CC1OC(O[C@H]2[C@@H](O)C[C@@]3(C)C([C@H](O)C[C@]4(C)C3CC=C3C5CC(C)(C)CC[C@]5(C(=O)OC5OC(CO)C(O)C(O)C5OC5OCC(OC6OCC(OC7OCC(O)C(O)C7O)C(O)C6O)C(OC6OCC(O)(CO)C6O)C5O)CC[C@]34C)[C@]2(C)CO)C(O)C(O)C1O` (stereo partly drawn), the activity change, negative = cytotoxicity was -1.46% [at 6.55 µM]. Same read-out and setting: the result for `CCC(=O)N[C@@H]1Cc2ccccc2[C@H](c2ccccc2)C1` reads -6.91%; that for `CCC(C)C1NC(=O)C2CCCN2C(=O)C(C(C)C)NC(=O)c2ccccc2NC(=O)C(Cc2ccc(O)cc2)NC(=O)C(C)NC(=O)C(C(C)O)NC1=O` (stereo not drawn) (cyclo([2Abz]VPITAY); configuration not given here), -2.95% [at 25.3 µM]. On to `C=C1CCC2C(C)(C(=O)O)CC(O)CC2(C)C1CC/C(C)=C/C(=O)O` (stereo not drawn), for which the “activity change, negative = cytotoxicity” value is 5.27% [at 38.5 µM]. On the same count and under the same terms, for `COc1cc([C@@H]2Oc3c(OC)cc(CCCO)cc3[C@@H]2CO[C@@H]2O[C@H](CO)[C@@H](O)[C@H](O)[C@H]2O)ccc1O` the value was 1.09% [at 25.3 µM]. `COc1cccc(-c2ccc([C@@H](Oc3cc(-c4ccc(C[C@H](N)C(=O)O)cc4)nc(N)n3)C(F)(F)F)cc2)c1`: the “activity change, negative = cytotoxicity” value was 0.28%. With `CCNC(=O)CCC/C=C\C[C@@H]1[C@@H](/C=C/C(O)CCc2ccccc2)[C@@H](O)C[C@@H]1O` (stereo partly drawn), the “activity change, negative = cytotoxicity” value was -13.4%. On to `Cc1[nH]cnc1C1CCN(c2nc3cccc4c3n2CCC4=O)CC1`, for which the “activity change, negative = cytotoxicity” value was 7.68%. Consider `C=C(C)[C@@H](C)[C@H]1O[C@]23C[C@]4(CO2)C(CCC2[C@@]5(C)CC[C@H](O[C@@H]6OC[C@H](O)[C@H](O[C@@H]7O[C@H](CO)[C@@H](O)[C@H](O)[C@H]7O)[C@H]6O[C@@H]6O[C@@H](CO)[C@H](O)[C@H]6O)C(C)(C)C5CC[C@]24C)C3[C@@](C)(O)[C@@H]1OC(C)=O` (stereo partly drawn), for which the activity change, negative = cytotoxicity was 10.2% [at 11.6 µM]. Same read-out and setting: the result for `C/C1=C\C[C@H](O[C@@H]2O[C@H](CO)[C@@H](O)[C@H](O)[C@H]2O)/C(C)=C/[C@H]2OC(=O)[C@H](C)[C@@H]2CC1` reads 6.02% [at 25.3 µM]; that for `COC(=O)[C@H](CC1C=NC=N1)NCC12CC3CC(CC(C3)C1)C2` (stereo partly drawn), 5.55%; that for `CC(C)C1=CCC(C)(O)C(OC2OC(CO)C(O)C(O)C2O)C1` (stereo not drawn), 16.2% [at 38.5 µM]. Same read-out and setting: the result for `COc1cc(NC(=O)c2ccccn2)ccc1Cl` reads -10.3%; that for `NCCOCCOCCNC(=O)Cc1ccc(Nc2nc(NCc3ccc(F)cc3)nc(NCC3CCCCC3)n2)cc1`, 2.22%. Same read-out and setting: the result for `CCC(NC(=O)CC(NC(=O)C(CO)NC(=O)C(CC)NC(=O)c1ccc[nH]1)c1ccccc1)C(=O)O` (stereo not drawn) reads 7.09% [at 25.3 µM]; that for `C=C1C[C@]23C[C@H]1CC[C@H]2[C@@]12C=C[C@H](O)[C@@](C)(C(=O)O1)[C@H]2[C@@H]3C(=O)O`, -0.183% [at 38.5 µM]. Take `CC(C)CC(=O)OC[C@H]1O[C@@](COC(=O)CC(C)C)(O[C@H]2O[C@H](CO)[C@@H](O)[C@H](O)[C@H]2O)[C@@H](OC(=O)CC(C)C)[C@@H]1OC(=O)CC(C)C`: the “activity change, negative = cytotoxicity” value was 1.98% [at 25.3 µM]. The same measure, in the same setting: the result for `COc1cc(C2c3cc(O)c(OC)cc3CC(CO)C2CO)ccc1O` (stereo not drawn) reads -2.39% [at 38.5 µM].

In the case of `N#CCc1ccc(O)cc1O[C@@H]1O[C@H](CO)[C@@H](O)[C@H](O)[C@H]1O`, the “activity change, negative = cytotoxicity” value was -4.34% [at 38.5 µM]. On the same count and under the same terms, the result for `C=C1C[C@@]23CC[C@@H]4[C@](C)(C(=O)O)CCC[C@@]4(C)C2=CC[C@H]1C3` reads 8.93%. On the same count and under the same terms, the result for `C[C@@H]1O[C@@H](O[C@H]2[C@H](OC(C#N)c3ccc(O)cc3)O[C@H](CO)[C@@H](O)[C@@H]2O)[C@H](O)[C@H](O)[C@H]1O` (stereo partly drawn) reads 4.51% [at 25.3 µM].

Another experiment deals with OV90. The experiment is described as above. The following applies: Gynecologic cancer cell panel viability, ATPlite luminescence, 48 h; series mostly up to 57.5 µM; activity change, negative = cytotoxicity: at the top concentration. In short, it runs like this:
as §1
(ATP-based viability assays read luminescence as a measure of living cells.)
For the molecule `CC(=O)O[C@H](C[C@@H](C)[C@H]1C(=O)[C@H](O)[C@@]2(C)[C@@H]3CCC4C(C)(C)[C@@H](O[C@@H]5OC[C@H](O)[C@H](O)[C@H]5O)CC[C@@]45C[C@@]35CC[C@]12C)[C@@H]1OC1(C)C` (stereo partly drawn), the “activity change, negative = cytotoxicity” value was 11.7% [at 25.3 µM]. Same read-out and setting: the result for `CC1OC(OC2C(C)OC(OC3C(OC(=O)/C=C/c4ccc(O)cc4)C(CO)OC(OC4(COC(=O)/C=C/c5ccc(O)cc5)OC(CO)C(O)C4O)C3OC3OCC(O)(CO)C3O)C(O)C2O)C(O)C(O)C1O` (stereo not drawn) reads 8.76% [at 11.6 µM]; that for `CC(/C=C/[C@]1(O)[C@@]2(C)CO[C@@]1(C)C[C@@H](O)C2)=C\C(=O)O[C@@H]1O[C@H](CO)[C@@H](O)[C@H](O)[C@H]1O`, -2% [at 25.3 µM]. Still for that read-out and setting: the result for `C=C1C(=O)OC2CC(C)=C(C(C)CCCO[C@@H]3O[C@H](CO)[C@@H](O)[C@H](O)[C@H]3O)C(O)C12` (stereo partly drawn) reads -4.74% [at 25.3 µM]; that for `O=C(O[C@H]1[C@@H]2C[C@@H]3OC[C@@](O)([C@H]2[C@H](O[C@@H]2O[C@H](CO)[C@@H](O)[C@H](O)[C@H]2O)O3)[C@@H]1O)c1ccccc1`, 4.46% [at 25.3 µM]. The same measure, in the same setting: the result for `CC(=O)c1c(C)cc(O)cc1O[C@@H]1O[C@H](CO)[C@@H](O)[C@H](O)[C@H]1O` reads 4.59% [at 38.5 µM]; that for `CC1CCC(=O)CC(O)C(O)CC(=O)O1` (stereo not drawn), 14.7%. For the molecule `CC1(C)CC2C(O)C3=C(CC(C)(O)C2C1)C(=O)OC3O` (stereo not drawn), the “activity change, negative = cytotoxicity” value was 6.84%.

For the molecule `CC[C@H](/C=C/[C@@H](C)[C@H]1CC[C@H]2[C@@H]3CC=C4C[C@@H](O)CC[C@]4(C)[C@H]3CC[C@]12C)C(C)C`, the activity change, negative = cytotoxicity is 2.68% [at 6.55 µM]. As to `CC(=O)O[C@H]1[C@H](C)[C@@H](O)[C@H]2[C@@H]1C=C(C(=O)O)[C@H]1C[C@@H]3[C@H]([C@H]21)[C@H]1C(=O)O[C@@H]2CC[C@@]3(C)O[C@]1(O)[C@@H]2C`, the “activity change, negative = cytotoxicity” value is 7.23% [at 25.3 µM]. Still for that read-out and setting: the result for `CC(=O)OC(CSC1CCC(=O)OC(C)CCC(=O)C1)C(=O)O` (stereo not drawn) reads -4.48% [at 38.5 µM]. Consider `CC(/C=C/C1(O)C(C)CC(O)CC1(C)C)OC1OC(CO)C(O)C(O)C1O` (stereo not drawn), for which the “activity change, negative = cytotoxicity” value is 5.76% [at 38.5 µM]. Same read-out and setting: for `CC(=O)N[C@H]1CCN(c2ccc(C3=NOC(CN[S+](=O)([O-])C(C)C)C3)cc2F)C1` (stereo partly drawn) the value was -1.56%; for `CC1CCC2C(C)(C)C(O)CCC2(C)C12Cc1c(O)cc3c(c1O2)C(N)=NC3` (stereo not drawn), 7.79% [at 38.5 µM]; for `CNC(=O)Nc1ccc(OC)c(NC(=O)NC(=O)c2cc(F)c(F)cc2Cl)c1`, -1.9%. For the molecule `CCCC(N[C@@H](C)C(=O)N1[C@H](C(=O)O)C[C@@H]2CCCC[C@@H]21)C(=O)OCC` (stereo partly drawn), the “activity change, negative = cytotoxicity” value was 11.4%. Same read-out and setting: for `C/C=C(\C)C(=O)O[C@@H](C)[C@H]1CC[C@]2(O)C3CCC4C[C@@H](OC5CC(OC)C(OC6CC(OC)C(OC7CC(OC)C(OC8OC(C)C(OC9OC(CO)C(O)C(O)C9O)C(OC)C8O)C(C)O7)C(C)O6)C(C)O5)CC[C@]4(C)C3[C@H](O)[C@@H](O)[C@]12C` (stereo partly drawn) the value was 15.4% [at 6.55 µM]. For the molecule `CC1OC(O[C@H]2[C@@H](O)C[C@@]3(C)C([C@H](O)C[C@]4(C)C3CC=C3C5CC(C)(C)CC[C@]5(C(=O)OC5OC(CO)C(O)C(O)C5OC5OCC(OC6OCC(OC7OCC(O)C(O)C7O)C(O)C6O)C(OC6OCC(O)(CO)C6O)C5O)CC[C@]34C)[C@]2(C)CO)C(O)C(O)C1O` (stereo partly drawn), the activity change, negative = cytotoxicity was 3.36% [at 6.55 µM]. Same read-out and setting: for `CCC(=O)N[C@@H]1Cc2ccccc2[C@H](c2ccccc2)C1` the value was 0.115%; for `CCC(C)C1NC(=O)C2CCCN2C(=O)C(C(C)C)NC(=O)c2ccccc2NC(=O)C(Cc2ccc(O)cc2)NC(=O)C(C)NC(=O)C(C(C)O)NC1=O` (stereo not drawn) (cyclo([2Abz]VPITAY); configuration not given here), 8.02% [at 25.3 µM]; for `C=C1CCC2C(C)(C(=O)O)CC(O)CC2(C)C1CC/C(C)=C/C(=O)O` (stereo not drawn), 15.4% [at 38.5 µM]. Regarding `COc1cc([C@@H]2Oc3c(OC)cc(CCCO)cc3[C@@H]2CO[C@@H]2O[C@H](CO)[C@@H](O)[C@H](O)[C@H]2O)ccc1O`, the “activity change, negative = cytotoxicity” value was -2.9% [at 25.3 µM]. For the molecule `COc1cccc(-c2ccc([C@@H](Oc3cc(-c4ccc(C[C@H](N)C(=O)O)cc4)nc(N)n3)C(F)(F)F)cc2)c1`, the “activity change, negative = cytotoxicity” value is 15.9%. The same measure, in the same setting: for `CCNC(=O)CCC/C=C\C[C@@H]1[C@@H](/C=C/C(O)CCc2ccccc2)[C@@H](O)C[C@@H]1O` (stereo partly drawn) the value was 0.0552%. On the same count and under the same terms, the result for `Cc1[nH]cnc1C1CCN(c2nc3cccc4c3n2CCC4=O)CC1` reads 1.26%.

For the molecule `C=C(C)[C@@H](C)[C@H]1O[C@]23C[C@]4(CO2)C(CCC2[C@@]5(C)CC[C@H](O[C@@H]6OC[C@H](O)[C@H](O[C@@H]7O[C@H](CO)[C@@H](O)[C@H](O)[C@H]7O)[C@H]6O[C@@H]6O[C@@H](CO)[C@H](O)[C@H]6O)C(C)(C)C5CC[C@]24C)C3[C@@](C)(O)[C@@H]1OC(C)=O` (stereo partly drawn), the activity change, negative = cytotoxicity is 2.63% [at 11.6 µM]. Still for that read-out and setting: the result for `C/C1=C\C[C@H](O[C@@H]2O[C@H](CO)[C@@H](O)[C@H](O)[C@H]2O)/C(C)=C/[C@H]2OC(=O)[C@H](C)[C@@H]2CC1` reads 4.27% [at 25.3 µM]; that for `COC(=O)[C@H](CC1C=NC=N1)NCC12CC3CC(CC(C3)C1)C2` (stereo partly drawn), 8.08%; that for `CC(C)C1=CCC(C)(O)C(OC2OC(CO)C(O)C(O)C2O)C1` (stereo not drawn), 1.56% [at 38.5 µM].
